Hits are enriched below; roughly 3.5% of the tested compounds scored in any of these assays.
FBW7 activator = activators of human E3 ligase FBW7. 0.13% of 650,000 active. normalized activity (activation), % at 26.1 µM. Q969H0. AlphaScreen FBW7–phospho-cyclin E peptide binding, activator screen; in the data active = normalized activity above about 1.9%;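 note: purified mutant Fbw7 with reduced substrate affinity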
TEAD-YAP inh = TEAD-YAP interaction inhibition | HEK-TIYL cells, TEAD-Gal4/YAP UAS-luciferase luminescence | inhibition, % at 9.12 µM | 1.4% of 640,000 active; in the data active = inhibition above about 32%;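 note: 0% = median of test compound wells and 100% = reference inhibitor wells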
GPR151 ag = human GPR151 activation. PathHunter beta-arrestin GPR151 cells, luminescence. 1% of 650,000 active. AID 1508602. Q8TDV0. activation, % at 11.2 µM; in the data active = activation above about 4.9%;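 note: 0% = median of compound wells and 100% = cells with positive control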
MITF inh = inhibitors of human MITF; AID 1259374; inhibition, % at 2.6 µM; 0.91% of 650,000 active; AlphaScreen MITF homodimerization, bead proximity signal; in the data active = inhibition above about 50%;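 note: 0% = vehicle wells with protein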
Target sequence (O75030 whole entry, looked up): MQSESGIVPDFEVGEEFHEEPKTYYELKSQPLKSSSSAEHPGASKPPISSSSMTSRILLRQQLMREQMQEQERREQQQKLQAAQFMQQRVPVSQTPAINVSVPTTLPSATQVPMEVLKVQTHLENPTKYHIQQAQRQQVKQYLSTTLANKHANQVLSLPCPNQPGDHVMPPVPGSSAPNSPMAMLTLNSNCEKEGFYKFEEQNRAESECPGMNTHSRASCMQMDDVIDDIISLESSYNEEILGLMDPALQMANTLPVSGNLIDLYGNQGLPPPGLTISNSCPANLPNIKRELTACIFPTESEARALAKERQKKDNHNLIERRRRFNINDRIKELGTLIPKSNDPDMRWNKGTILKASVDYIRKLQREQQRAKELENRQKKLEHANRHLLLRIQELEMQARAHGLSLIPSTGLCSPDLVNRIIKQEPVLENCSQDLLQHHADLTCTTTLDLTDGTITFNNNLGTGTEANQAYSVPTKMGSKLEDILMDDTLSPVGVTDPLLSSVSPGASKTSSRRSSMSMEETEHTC
MITF inh conf = confirmation of human MITF inhibitors; shares compounds with MITF inh; AlphaScreen MITF homodimerization, biotin/His-MITF beads; inhibition, % at 2.6 µM; 16% of 4,700 active; AID 1259372;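 active = inhibition above a cutoff derived from the DMSO control wells, cut at about 28% in these data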;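 note: 0% = MITF dimer wells with DMSO only; inhibitors lower the bead chemiluminescence by keeping MITF from dimerizing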
AS interf DR = AlphaScreen optical interference, dose response counter-screen | shares compounds with MITF inh | AlphaScreen optical interference counterscreen, cell-free | IC50, µM | 6% of 480 active | AID 1259373; call rule not given here
AS interf ctr = optically interferes with AlphaScreen signal | inhibition, % at 2.6 µM | 7.6% of 4,700 active | shares compounds with MITF inh | LysRS AlphaScreen counterscreen, signal interference, triplicate;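 active = inhibition above a cutoff derived from the DMSO control wells, cut at about 30% in these data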
The depositor's hits bear a star.

Results for CCOc1ccc(-n2c(=S)sc3c(=O)n(-c4ccc(C)cc4)c(SCc4ccccc4Cl)nc32)cc1 ?
FBW7 activator: 0.1; TEAD-YAP inh: 0.3; GPR151 ag: 0.9; MITF inh: -11.3

What do the screens show for `CNCCOc1ccc(C(C)(C)c2ccccc2)cc1`?
FBW7 activator: 0.7; TEAD-YAP inh: -5.5; GPR151 ag: -0.6; MITF inh: 51.6*; MITF inh conf: 6.4; AS interf ctr: 18.3

What do the screens show for `Cc1ccc(C2=CC(c3ccc(Cl)cc3)n3nc(CCCO)nc3N2)cc1` (centres undefined)?
FBW7 activator: 0.3; TEAD-YAP inh: 6.7; GPR151 ag: -0.5; MITF inh: 15.7

What do the screens show for `CCCS(=O)(=O)N1CCN(Cc2cc(Br)ccc2OC)CC1`?
FBW7 activator: 0.1; TEAD-YAP inh: 18.4; GPR151 ag: -0.8; MITF inh: 54.4*; MITF inh conf: 7.9; AS interf ctr: 15.8

Results for Cn1c(=O)oc2cc(S(=O)(=O)NCCN3CCN(c4ccccc4)CC3)ccc21 ?
FBW7 activator: -0.1; TEAD-YAP inh: -6.4; GPR151 ag: 2.0; MITF inh: 0.1

What do the screens show for `CC(C)Sc1ccc(-c2ccccc2C=O)cn1`?
FBW7 activator: 0.5; TEAD-YAP inh: -0.3; GPR151 ag: 0.3; MITF inh: 113.7*; MITF inh conf: 6.2; AS interf ctr: 7.9

Results for Cc1cccc(C(=O)Nc2ccc(N3CCN(C(=O)C(C)C)CC3)cc2)c1 ?
FBW7 activator: 0.0; TEAD-YAP inh: -4.7; GPR151 ag: 0.4; MITF inh: -10.3

Results for COc1cc(CN2CCN(Cc3ccc(Cl)cc3)CC2)cc(OC)c1 ?
FBW7 activator: -0.1; TEAD-YAP inh: 1.0; GPR151 ag: -1.8; MITF inh: 84.3*; MITF inh conf: 0.3; AS interf ctr: -1.3

Results for O=C(CSCc1ccccc1)Nc1nnc(SCC(=O)N2CCCCCC2)s1 ?
FBW7 activator: -0.1; TEAD-YAP inh: 1.6; GPR151 ag: -1.5; MITF inh: 8.4

Results for O=C(C1CCCN(Cc2ccncc2)C1)N1CCc2ccccc2C1 (centres undefined) ?
FBW7 activator: 0.0; TEAD-YAP inh: 6.0; GPR151 ag: 0.2; MITF inh: 89.9*; MITF inh conf: -12.0; AS interf ctr: -16.4

How did COc1ccc(CN2CCN(Cc3cccnc3)CC2)cc1 do in these assays?
FBW7 activator: -0.3; TEAD-YAP inh: -13.8; GPR151 ag: 2.0; MITF inh: 73.6*; MITF inh conf: 23.7; AS interf ctr: 13.4

How did O=C(CN1CCCCC1)N1CCC(c2ccncc2)CC1 do in these assays?
FBW7 activator: 0.1; TEAD-YAP inh: -0.1; GPR151 ag: -0.6; MITF inh: 2.5

Results for C1=CC2CC1CC2CN1CCN(C2CCC(c3ccccc3)CC2)CC1 (centres undefined) ?
FBW7 activator: 0.0; TEAD-YAP inh: 3.9; GPR151 ag: 0.3; MITF inh: 63.0*; MITF inh conf: -15.9; AS interf ctr: 3.5

What do the screens show for `COc1ccc(C2CCN(Cc3cccnc3)CC2)cc1`?
FBW7 activator: 0.2; TEAD-YAP inh: 2.0; GPR151 ag: 0.1; MITF inh: 64.0*; MITF inh conf: 10.1; AS interf ctr: 9.2

What do the screens show for `O=C(c1ccncc1)N1CCN(Cc2ccccc2[N+](=O)[O-])CC1`?
FBW7 activator: -0.3; TEAD-YAP inh: -6.5; GPR151 ag: -0.8; MITF inh: 78.4*; MITF inh conf: 73.8*; AS interf DR: >6.13; AS interf ctr: -9.6

How did COc1cccc(COC(=O)Nc2cc(F)c(-c3cn[nH]c3)cc2OCCN(C)C)c1 do in these assays?
FBW7 activator: 1.3; TEAD-YAP inh: -5.3; GPR151 ag: -0.3; MITF inh: 80.5*; MITF inh conf: 46.6*; AS interf ctr: 4.9

How did Cc1cccc(OCC(=O)Nc2cc(C)c(C)cc2O)c1 do in these assays?
FBW7 activator: -0.1; TEAD-YAP inh: -2.5; GPR151 ag: -0.5; MITF inh: 98.0*; MITF inh conf: -12.4; AS interf ctr: 3.2

Results for COC(=O)c1ccc(N/C=C\C(=O)c2ccc3ccccc3c2)cc1 ?
FBW7 activator: 0.5; TEAD-YAP inh: -2.1; GPR151 ag: 2.4; MITF inh: 8.8

What do the screens show for `COc1cccc(OC)c1C(=O)N1CCN(Cc2ccccc2Br)CC1`?
FBW7 activator: -0.1; TEAD-YAP inh: 10.1; GPR151 ag: 0.9; MITF inh: 63.1*; MITF inh conf: 2.0; AS interf ctr: 7.2

What do the screens show for `Nc1n[nH]c(CC(=O)N(Cc2ccccc2)C2(C(=O)Nc3ccccc3)CCCCC2)n1`?
FBW7 activator: -0.4; TEAD-YAP inh: -2.1; GPR151 ag: -0.2; MITF inh: 70.4*; MITF inh conf: 109.2*; AS interf ctr: 100.6*

Results for N#Cc1ccc(-c2nc(-c3c(F)cccc3F)no2)cc1 ?
FBW7 activator: 0.5; TEAD-YAP inh: -16.1; GPR151 ag: 1.9; MITF inh: 9.2

What do the screens show for `Cn1c(SCc2ccccc2)nnc1C1CCCN1C(=O)C1CCCO1` (centres undefined)?
FBW7 activator: -0.1; TEAD-YAP inh: 7.9; GPR151 ag: -0.5; MITF inh: 3.7

How did CCc1ccc(NC(=O)CSc2nnc(-c3ccc(N)cc3)n2C)cc1 do in these assays?
FBW7 activator: 0.0; TEAD-YAP inh: -6.0; GPR151 ag: -0.2; MITF inh: 7.4

What do the screens show for `CCN1CCN(CCOc2ccccc2OCc2ccccc2)CC1`?
FBW7 activator: 0.3; TEAD-YAP inh: 2.8; GPR151 ag: -2.5; MITF inh: 66.5*; MITF inh conf: 4.3; AS interf ctr: 4.4

What do the screens show for `COc1cc(C(=O)Nc2cccnc2)ccc1OCc1ccccc1Cl`?
FBW7 activator: 0.0; TEAD-YAP inh: -2.2; GPR151 ag: 0.5; MITF inh: 74.3*; MITF inh conf: -3.5; AS interf ctr: -2.3

Results for O=C(Nc1nnc(CC2=CCCCC2)s1)c1cccs1 ?
FBW7 activator: 0.0; TEAD-YAP inh: -22.7; GPR151 ag: 0.3; MITF inh: 12.5

How did O=C(CN1CCN(C(=O)NCc2cccs2)CC1)c1ccco1 do in these assays?
FBW7 activator: 0.1; TEAD-YAP inh: 5.2; GPR151 ag: -0.8; MITF inh: 57.5*; MITF inh conf: 9.0; AS interf ctr: 27.7

How did C=CCNc1nc(-c2ccccc2)c(C(=O)Nc2ccc3c(c2)OCCO3)s1 do in these assays?
FBW7 activator: -0.7; TEAD-YAP inh: -3.3; GPR151 ag: -0.3; MITF inh: 6.0

What do the screens show for `Cc1ccc(C2C(C#N)=C(N)N(N(C)C)C3=C2C(=O)CC(c2ccccc2)C3)cc1` (centres undefined)?
FBW7 activator: 0.1; TEAD-YAP inh: 3.2; GPR151 ag: 1.9; MITF inh: 7.5

How did O=C1CN(c2ccc(S(=O)(=O)N3CCCC3)cn2)CCN1 do in these assays?
FBW7 activator: -0.1; TEAD-YAP inh: 4.7; GPR151 ag: 0.9; MITF inh: -9.2

Results for N#Cc1cccc(NC(=O)CSc2nc3ccccc3s2)c1 ?
FBW7 activator: -0.1; TEAD-YAP inh: -4.7; GPR151 ag: -1.6; MITF inh: 10.2
